Where “and” joins values, the source holds several entries; their conditions need not be identical. Identical values can stand only once. Records with an inconclusive call do not appear. Where a structure was tested more than once in an assay, its records may differ in their call. Calls of active or inactive are those of the source. The call rests on the fitted dose curve; in most records, active means well fitted curve in the direction sought with a large enough effect; inconclusive means small, poorly fitted or top-dose-only effect, or another doubt; inactive means no such curve, though single readings can be large; an effect the other way counts as inactive or inconclusive.
Columns and labels:
[1] = molecular target: Beta-2 adrenergic receptor (Homo sapiens) (UniProt P07550); experiment: qHTS validation assay of beta-arrestin-biased ligands of beta2-adrenergic receptor (AID 485366)
Procedure, shortened: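 Tango cells expressing recombinant beta2-AR and beta-arrestin with tTA-driven luciferase, in DMEM with 1% FBS. Compounds were titrated up to 46 microM for 18 hr at 37 degrees C. Luminescence was read 15 min after substrate; curves were fitted and class-assigned.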

[2] = molecular target: ATP-dependent 6-phosphofructokinase (Trypanosoma brucei brucei) (UniProt O15648); experiment: qHTS Validation Assay to Find Inhibitors of T. brucei phosphofructokinase (AID 485368); further: potency means the concentration at half of the fitted maximal effect
Procedure, shortened: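 Activity was read as ADP production by luminescence (ADP-Glo) after 45 min at room temperature. The enzyme was 1.25nM PFK in 0.1M TEA pH 8.0 with 0.5 mM F6P, 0.1mM ATP and 5 mM MgCl2. Compounds were titrated up to 57 uM and % activity normalized to no-enzyme and full-enzyme controls.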

[3] = molecular target: Thioredoxin reductase 1, cytoplasmic (Rattus norvegicus) (UniProt O89049); experiment: qHTS Assay for Substrates of Mammalian Selenoprotein Thioredoxin Reductase 1 (TrxR1) (AID 488772);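 further: NADPH fluorescence in the first read after selenite addition and not the 8 min delta; series mostly up to about 57 µM; a drop in NADPH fluorescence below the no-compound background marks a TrxR1 substrate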
Procedure, shortened: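 Quantitative HTS in Tris-HCl buffer at pH 7.5 with EDTA and Tween-20, using rat TrxR1, 400 uM NADPH and 400 uM selenite (final). A fall in initial NADPH fluorescence relative to background marked substrate behaviour.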

[4] = molecular target: Thioredoxin reductase 1, cytoplasmic (Rattus norvegicus) (UniProt O89049); experiment: qHTS Assay for Inhibitors of Mammalian Selenoprotein Thioredoxin Reductase 1 (TrxR1) (AID 488773); conditions: Potency: inhibition;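 further: drop in NADPH fluorescence over an 8 min run after selenite addition; series mostly up to about 57 µM; nearly all actives have a fitted effect of over 40% in size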
Procedure, shortened: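 Steps: enzyme (90 nM) plus NADPH (400 uM final), 5 min at ~22 deg C; compound added, 15 min; selenite (400 uM final) added; fluorescence followed for 8 min. Concentration-response curves derived from the normalized delta values.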

[5] = molecular target: Flap endonuclease 1 (Homo sapiens) (UniProt P39748); experiment: qHTS Validation Assay for the Inhibitors of Human Flap endonuclease 1 (FEN1) (AID 488816); further: potency means the concentration at half of the fitted maximal effect
Procedure, shortened: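 Readings taken at 0 and 15 min after starting the reaction with 50 nM (final) substrate supplied the signal. Compounds had first sat with 10 nM FEN1 reagent for 15 min at room temperature. Values come from Hill-equation concentration-response fits.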

[6] = molecular target: M-phase phosphoprotein 8 (Homo sapiens) (UniProt Q99549); experiment: qHTS Validation Assay for Inhibitors for MPP8 Chromodomain Interactions with Methylated Histone Tails (AID 488949); further: nearly all actives have a fitted effect of over 55% in size; further: potency means the concentration at half of the fitted maximal effect
Procedure, shortened: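 MPP8 (50 nM) was pre-bound to 50 nM biotinylated H3(1-18)K9me3 peptide in PBS pH 7.4 with 0.01% Tween-20. Compounds were then added for 30 min at room temperature, and complex disruption was read by AlphaScreen with streptavidin donor and nickel-chelate acceptor beads.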

[7] = molecular target: Chromobox protein homolog 1 (Homo sapiens) (UniProt P83916); experiment: qHTS Validation Assay for Inhibitors of HP1-beta Chromodomain Interactions with Methylated Histone Tails (AID 488953); further: nearly all actives have a fitted effect of over 50% in size; further: potency means the concentration at half of the fitted maximal effect
Procedure, shortened: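 Measured as loss of AlphaScreen luminescence from streptavidin donor and nickel acceptor beads (10 ug/mL final) bridging HP1-beta and biotin-H3(1-18)K9me3, each 50 nM. Compounds met the preassembled complex for 30 min at RT.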

[8] = molecular target: Methanococcus maripaludis chaperonin (MmCpn) (UniProt Q6LX38); experiment: High-Throughput Screening for Modulators of Cytosolic Chaperonin Activity: MmCpn Primary Screen (AID 488978);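 further: 50 nM MmCpn enzyme hydrolysing 30 µM ATP at 37 °C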
Procedure, shortened: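 MmCpn at 50 nM final was preincubated 5 min at RT with compound. ATP was then added at 30 uM final for 10 min at 37 C. ADP formed was detected by Transcreener HTRF (665/590 nm).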

[9] = Quantitative high throughput screen for delayed death inhibitors of the malarial parasite plastid, 96 hour incubation (AID 488745); further: nearly all actives have a fitted effect of over 70% in size; further: potency means the concentration at half of the fitted maximal effect
Procedure, shortened: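 Growth of reporter-bearing P. falciparum in red cells is measured after 96 h with compound, covering two erythrocytic cycles. Luminescence from the integrated luciferase serves as the growth signal.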

[10] = Quantitative high throughput screen for delayed death inhibitors of the malarial parasite plastid, 48 hour incubation (AID 488752); further: nearly all actives have a fitted effect of over 65% in size; further: potency means the concentration at half of the fitted maximal effect
Procedure, shortened: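 One parasite generation (48 h, 37 C, 5% CO2) of luciferase-reporter P. falciparum in erythrocytes is run with test compound; decreased luminescence indicates inhibited growth.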

Measured: Potency

Flap endonuclease 1 (Homo sapiens), sequence (P39748 whole entry, looked up): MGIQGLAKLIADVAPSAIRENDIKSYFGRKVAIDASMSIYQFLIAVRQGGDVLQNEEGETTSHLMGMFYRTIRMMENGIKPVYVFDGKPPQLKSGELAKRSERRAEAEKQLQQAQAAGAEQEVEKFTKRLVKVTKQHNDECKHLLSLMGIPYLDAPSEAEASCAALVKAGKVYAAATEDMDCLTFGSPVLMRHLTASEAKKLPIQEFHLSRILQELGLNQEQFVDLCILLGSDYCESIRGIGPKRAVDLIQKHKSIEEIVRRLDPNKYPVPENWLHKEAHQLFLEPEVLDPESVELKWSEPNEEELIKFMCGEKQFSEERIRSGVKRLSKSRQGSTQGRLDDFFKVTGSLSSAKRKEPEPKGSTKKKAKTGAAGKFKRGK
Beta-2 adrenergic receptor (Homo sapiens), sequence (P07550 whole entry, looked up): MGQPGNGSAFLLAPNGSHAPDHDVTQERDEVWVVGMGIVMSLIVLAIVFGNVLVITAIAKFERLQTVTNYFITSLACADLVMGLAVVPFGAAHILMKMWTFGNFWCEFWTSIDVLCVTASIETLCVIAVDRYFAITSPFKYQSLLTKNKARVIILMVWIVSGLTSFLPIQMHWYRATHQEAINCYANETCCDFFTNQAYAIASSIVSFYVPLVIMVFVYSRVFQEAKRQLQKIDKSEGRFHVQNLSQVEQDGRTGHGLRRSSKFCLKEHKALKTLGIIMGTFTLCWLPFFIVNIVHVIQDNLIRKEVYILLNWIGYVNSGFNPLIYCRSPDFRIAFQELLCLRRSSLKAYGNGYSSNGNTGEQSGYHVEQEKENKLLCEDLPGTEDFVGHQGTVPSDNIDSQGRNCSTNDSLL
M-phase phosphoprotein 8 (Homo sapiens), sequence (Q99549 whole entry, looked up): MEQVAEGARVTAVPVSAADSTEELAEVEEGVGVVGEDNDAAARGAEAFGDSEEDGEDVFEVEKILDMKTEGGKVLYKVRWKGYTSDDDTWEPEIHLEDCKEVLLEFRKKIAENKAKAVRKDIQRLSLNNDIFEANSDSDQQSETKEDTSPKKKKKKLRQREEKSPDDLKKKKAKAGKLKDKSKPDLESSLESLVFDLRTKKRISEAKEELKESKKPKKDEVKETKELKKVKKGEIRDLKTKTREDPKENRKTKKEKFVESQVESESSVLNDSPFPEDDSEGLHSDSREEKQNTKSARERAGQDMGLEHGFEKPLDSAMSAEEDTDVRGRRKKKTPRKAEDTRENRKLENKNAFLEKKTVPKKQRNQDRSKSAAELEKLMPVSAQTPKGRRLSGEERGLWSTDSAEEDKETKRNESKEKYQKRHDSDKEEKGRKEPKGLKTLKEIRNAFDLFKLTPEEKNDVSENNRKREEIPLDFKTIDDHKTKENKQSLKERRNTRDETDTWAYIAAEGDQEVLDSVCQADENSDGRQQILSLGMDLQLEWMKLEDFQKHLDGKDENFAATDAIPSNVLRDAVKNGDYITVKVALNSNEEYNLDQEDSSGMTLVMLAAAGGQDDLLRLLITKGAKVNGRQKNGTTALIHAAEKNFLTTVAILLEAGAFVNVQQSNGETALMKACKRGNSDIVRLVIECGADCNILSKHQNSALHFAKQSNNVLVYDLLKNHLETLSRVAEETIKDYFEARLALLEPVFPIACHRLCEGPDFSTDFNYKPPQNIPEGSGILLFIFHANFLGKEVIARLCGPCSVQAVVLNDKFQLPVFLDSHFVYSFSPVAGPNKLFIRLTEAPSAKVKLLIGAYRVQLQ
Chromobox protein homolog 1 (Homo sapiens), sequence (P83916 whole entry, looked up): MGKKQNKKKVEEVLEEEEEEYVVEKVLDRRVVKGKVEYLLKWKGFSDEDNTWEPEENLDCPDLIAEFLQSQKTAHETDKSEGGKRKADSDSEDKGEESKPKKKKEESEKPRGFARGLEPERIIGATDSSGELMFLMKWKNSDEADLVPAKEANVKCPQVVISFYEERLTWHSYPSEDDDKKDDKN
Thioredoxin reductase 1, cytoplasmic (Rattus norvegicus), sequence (O89049 whole entry, looked up): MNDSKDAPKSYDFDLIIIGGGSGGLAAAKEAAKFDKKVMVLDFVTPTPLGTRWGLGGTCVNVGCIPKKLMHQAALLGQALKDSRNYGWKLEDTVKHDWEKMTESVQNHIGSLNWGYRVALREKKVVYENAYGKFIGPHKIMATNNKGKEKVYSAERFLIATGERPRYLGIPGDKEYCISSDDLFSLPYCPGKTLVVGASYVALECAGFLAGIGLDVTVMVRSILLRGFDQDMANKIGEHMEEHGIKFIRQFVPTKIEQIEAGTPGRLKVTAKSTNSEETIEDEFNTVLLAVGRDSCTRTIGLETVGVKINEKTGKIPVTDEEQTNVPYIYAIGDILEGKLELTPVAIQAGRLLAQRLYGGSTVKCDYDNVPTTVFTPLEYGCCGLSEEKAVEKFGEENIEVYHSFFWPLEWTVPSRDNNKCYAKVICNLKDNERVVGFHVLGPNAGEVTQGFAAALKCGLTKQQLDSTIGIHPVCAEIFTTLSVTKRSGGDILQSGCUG
ATP-dependent 6-phosphofructokinase (Trypanosoma brucei brucei), sequence (O15648 whole entry, looked up): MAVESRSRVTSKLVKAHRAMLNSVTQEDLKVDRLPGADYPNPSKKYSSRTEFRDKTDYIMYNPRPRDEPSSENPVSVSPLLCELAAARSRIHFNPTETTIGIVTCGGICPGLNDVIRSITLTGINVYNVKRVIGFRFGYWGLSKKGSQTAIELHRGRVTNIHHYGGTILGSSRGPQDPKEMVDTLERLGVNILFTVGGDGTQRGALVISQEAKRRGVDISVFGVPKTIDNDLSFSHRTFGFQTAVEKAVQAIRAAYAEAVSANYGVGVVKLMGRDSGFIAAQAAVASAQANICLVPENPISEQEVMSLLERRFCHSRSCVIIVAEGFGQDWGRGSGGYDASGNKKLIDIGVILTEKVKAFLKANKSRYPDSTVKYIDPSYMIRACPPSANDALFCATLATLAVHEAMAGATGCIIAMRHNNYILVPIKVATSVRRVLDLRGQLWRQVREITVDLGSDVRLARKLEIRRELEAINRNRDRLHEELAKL
Methanococcus maripaludis chaperonin (MmCpn), sequence (Q6LX38 1-543): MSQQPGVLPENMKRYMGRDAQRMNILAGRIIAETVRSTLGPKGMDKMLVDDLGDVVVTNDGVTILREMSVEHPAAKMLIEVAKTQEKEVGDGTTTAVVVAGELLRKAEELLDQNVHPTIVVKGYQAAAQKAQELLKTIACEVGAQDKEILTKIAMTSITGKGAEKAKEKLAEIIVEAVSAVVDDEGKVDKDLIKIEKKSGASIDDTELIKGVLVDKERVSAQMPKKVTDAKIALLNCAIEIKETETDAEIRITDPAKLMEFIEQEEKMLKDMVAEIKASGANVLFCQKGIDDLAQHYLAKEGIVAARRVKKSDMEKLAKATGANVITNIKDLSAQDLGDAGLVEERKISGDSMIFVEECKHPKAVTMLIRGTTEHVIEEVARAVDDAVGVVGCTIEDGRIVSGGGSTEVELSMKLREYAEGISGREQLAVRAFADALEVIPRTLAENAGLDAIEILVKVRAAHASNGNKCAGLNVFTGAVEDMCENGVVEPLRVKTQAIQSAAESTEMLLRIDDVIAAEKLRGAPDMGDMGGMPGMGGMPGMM

Brc1c(Br)c(Br)c2[nH]cnc2c1Br
not listed: [9] | [10]
inactive: all other assays above

c1ccc2c(c1)CCC[C@H]2Nc1nc2ccccc2[nH]1
inactive: [1] | [2] | [4] | [5] | [6] | [8]

CCN(c1nc(N)c(C(=O)N=C(N)N)nc1Cl)C(C)C
inactive: [1] | [2] | [3] | [5] | [6] | [8]

CC#CCOC(=O)c1c(C)nc2sc3c(c2c1N)CCC(O)C3 (configuration not stated)
not listed: [9] | [10]
inactive: all other assays above

CC(C)(C)c1ccc(/C=C/C(=O)Nc2ccc3c(c2)OCCO3)cc1
inactive: [1] | [2] | [4] | [5] | [6] | [8]

N[C@@H](Cc1ccc(F)cc1)C(=O)O
inactive: [1] | [2] | [3] | [4] | [6] | [7]

Cc1nc2n(c(=O)c1CCN1CCC(c3noc4cc(F)ccc34)CC1)CCCC2O (configuration not stated)
not listed: [5] | [9] | [10]
inactive: all other assays above

O=C(O)C1CN(CCCP(=O)(O)O)CCN1 (configuration not stated)
not listed: [2] | [8]
inactive: all other assays above

O=C(O)/C=C/c1ccc(O)c(O)c1
inactive: [1] | [2] | [4] | [5] | [6] | [7]

CCCn1c(=O)c(C)cn2nc(N)nc12
not listed: [9] | [10]
inactive: all other assays above

NC(N)=NC(N)=Nc1ccccc1
not listed: [2]
inactive: all other assays above

CCC(=O)N1CCN(C(=O)c2ccccc2)CC1
not listed: [2] | [8]
inactive: all other assays above

O=C(O)CCC/C=C\C[C@@H]1[C@@H](/C=C/[C@H](O)C2Cc3ccccc3C2)[C@@H](F)C[C@@H]1O
not listed: [7] | [9] | [10]
inactive: all other assays above

CNC(=O)c1cc2c(cn1)[nH]c1ccccc12
inactive: [1] | [2] | [3] | [5] | [6] | [8]

NOCC(=O)O
inactive: [1] | [2] | [5] | [6] | [7] | [8]

CC1=C(/C=C/C(C)=C/C=C/C(C)=C\C(=O)O)C(C)(C)CCC1
not listed: [4] | [9] | [10]
inactive: all other assays above

CC(=O)O[C@H]1CC2(C)[C@@H](C[C@@H](O)[C@H]3[C@@]4(C)CC[C@@H](O)[C@@H](C)[C@@H]4CC[C@@]32C)C1=C(CCC=C(C)C)C(=O)O (some centres not stated)
not listed: [2] | [8]
inactive: all other assays above

COc1cc([C@@H]2c3cc4c(cc3[C@H](O)C3COC(=O)[C@@H]32)OCO4)cc(OC)c1OC (some centres not stated)
not listed: [9] | [10]
inactive: all other assays above

O=C(O)Cc1c[nH]c2ccc(O)cc12
not listed: [4] | [9] | [10]
inactive: all other assays above

CCCCCC[C@@H]([C@@H](C)O)n1cnc2c(N)ncnc21
inactive: [1] | [2] | [3] | [4] | [6]

N#C/C(=C\c1ccc(O)c(O)c1)C(=O)NCCc1ccccc1
inactive: [1] | [5] | [8]
active: [2] 15.1 µM | [6] 11.2 µM and 18.9 µM | [7] 10 µM

Cn1c(=O)c2[nH]c(C3CCCC3)nc2n(C)c1=O
not listed: [2] | [8]
inactive: all other assays above

Nc1ncnc2c1nc(Br)n2C1OC2COP(=O)(O)O[C@@H]2C1O (some centres not stated)
not listed: [9] | [10]
inactive: all other assays above

CC(=O)O[C@H]1Cc2ccccc2N(C(N)=O)c2ccccc21
inactive: [1] | [2] | [4] | [5] | [6] | [8]

Nc1ccc(-c2nc3ccc(-c4nc5ccc(N)cc5[nH]4)cc3[nH]2)cc1
inactive: [1] | [3] | [4]
active: [9] 0.262 µM | [10] 0.415 µM | [5] 21.2 µM | [6] 44.7 µM and 26.7 µM | [7] 39.8 µM

COc1ccc(-c2cc3ncc(C)n3c(Nc3ncccc3C(N)=O)n2)cc1OC
not listed: [4] | [9] | [10]
inactive: all other assays above

c1ccc(C(NCCNC(c2ccccc2)c2ccccc2)c2ccccc2)cc1
not listed: [3] | [9] | [10]
inactive: all other assays above

Cc1cc(Cn2cnc3c2C[C@@H](C(=O)O)N(C(=O)C(c2ccccc2)c2ccccc2)C3)ccc1N
not listed: [7] | [9] | [10]
inactive: all other assays above

C=C1C[C@@]23CC[C@H]4[C@@](C)(CCC[C@@]4(C)C(=O)O)[C@@H]2CC[C@]1(O)C3
not listed: [9] | [10]
inactive: all other assays above

NCCCCN=C(N)N
not listed: [2]
inactive: all other assays above

CCCC(=O)NCCc1c2n(c3ccc(OC)cc13)CCCc1ccccc1-2
active: [6] 28.2 µM | [7] 35.5 µM
not listed: [9] | [10]
inactive: all other assays above

CN(C)C(=O)/N=N/C(=O)N(C)C
active: [7] 20 µM
31.6 µM (active) and inactive: [6]
not listed: [2]
inactive: all other assays above

NC[C@@H]1O[C@H](c2ccccc2)Cc2c1ccc(O)c2O
not listed: [5] | [9] | [10]
inactive: all other assays above

NC(=O)CNCCC(c1ccccc1)c1ccccc1
not listed: [2]
inactive: all other assays above

Cc1ccc([N+](=O)[O-])cc1S(=O)(=O)N(C)C
not listed: [2]
inactive: all other assays above

CCOC(=O)C12CC1/C(=N/O)c1ccccc1O2 (configuration not stated)
not listed: [2]
inactive: all other assays above

CCCN(CCc1ccccc1)C1CCc2c(O)cccc2C1 (configuration not stated)
active: [9] 3.29 µM | [10] 3.29 µM
not listed: [2]
inactive: all other assays above

CCCCCCCCCCC/C=C\C(C)(C)/C=C\CCCC(=O)O
not listed: [2]
inactive: all other assays above

O=C(O)[C@H]1NCCC[C@H]1C(=O)O
not listed: [2]
inactive: all other assays above

Source: PubChem BioAssay (NCATS)
